From PubChem BioAssay
NPC1 prom act: NPC1 promoter activation. Huh7 NPC1 promoter luciferase reporter, 24 h. Potency, µM (top dose mostly 9.22 µM), for the others: at the top dose activation, actives largely listed as activators. hit rate 2.4% among 320,000; note: % of control where 0% means no effect; nearly all actives have a fitted effect of over 60% in size
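In 1536-well qHTS, Huh7 cells harboring an NPC1 promoter–luciferase construct received compound for 24 h; activation was quantified by luminescence following luciferase reagent addition.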
Luc counter: Kinase-Glo luciferase inhibition (counter-screen). Q27757. Kinase-Glo luciferase, ATP luminescence, 8 min. Potency, µM (top dose mostly 38.3 µM), for the others: top-dose activity change, negative = inhibition, usual class: inhibitors. hit rate 0.28% among 200,000. AID 1379; note: % is set by controls: 0 for no effect and ±100 for the full control effect; nearly all actives have a fitted effect of over 60% in size
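Recombinant Kinase-Glo luciferase, 10 uM ATP (linear range), luciferin; imidazole pH 7.2 / KCl / MgCl2 / Tween / BSA buffer; 8 min RT; luminescence.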
Rab9 promoter act: activators of Rab9 promoter. Huh7 Rab9 promoter-luciferase reporter, luminescence, 24 h. Potency, µM (top dose mostly 9.22 µM), without a hit: top-dose activation, negative = inhibition, usual class: activators. hit rate 2.8% among 320,000; note: % of control where 0% means no effect; nearly all actives have a fitted effect of over 60% in size
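Huh7 cells stably carrying Rab9 promoter–luciferase reporter, plated 1500 cells/well, compound added after 2 h and incubated 24 h at 37 °C; luciferase luminescence then read after 10 min with detection reagent.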
ELG1 genotoxic: inducers of genotoxicity in HEK293T ELG1-luciferase cells | HEK293T ELG1-luciferase reporter, luminescence, 16 h | Potency, µM (highest dose often 46 µM), without a hit: at the top dose activity change, positive = activation, usual class: activators | hit rate 1.3% among 330,000 | AID 504466; note: % of control where 0% means no effect; nearly all actives have a fitted effect of over 60% in size
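16 hr compound incubation (37 °C, 5% CO2) of HEK293T cells carrying luciferase-tagged ELG1; luciferase then measured by ONE-Glo luminescence after 30 min at RT.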
SMN2 splice enh: increases expression of the SMN2 splice variant. HEK293 SMN2-luciferase splicing reporter, luminescence, 30-36 h. Potency, µM (doses to about 46.1 µM), for the others: top-dose activity change, positive = activation, hits mostly activators. hit rate 2.8% among 210,000; note: % of control where 0% means no effect; nearly all actives have a fitted effect of over 55% in size
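HEK293 cells carry an SMN2 […]–luciferase reporter in which exon 7 inclusion puts luciferase in frame. Cells were plated 10-12 h before compound addition, then incubated 30-36 h at 37C. ONE-Glo luminescence was read; sodium butyrate at 4.5 mM final served as control.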
FLuc modulator: firefly luciferase modulation, counter-screen for miR-21 project. P08659. purified FLuc, Km substrates, luminescence inhibition. Potency, µM (doses to about 57.5 µM), inactives show at the top dose activity change, negative = inhibition, usual class: inhibitors. hit rate 6.9% among 360,000;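 note: plate controls were vehicle for no effect and reference inhibitor for full effect; nearly all actives have a fitted effect of over 55% in size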
Target sequence (P08659 whole entry, looked up): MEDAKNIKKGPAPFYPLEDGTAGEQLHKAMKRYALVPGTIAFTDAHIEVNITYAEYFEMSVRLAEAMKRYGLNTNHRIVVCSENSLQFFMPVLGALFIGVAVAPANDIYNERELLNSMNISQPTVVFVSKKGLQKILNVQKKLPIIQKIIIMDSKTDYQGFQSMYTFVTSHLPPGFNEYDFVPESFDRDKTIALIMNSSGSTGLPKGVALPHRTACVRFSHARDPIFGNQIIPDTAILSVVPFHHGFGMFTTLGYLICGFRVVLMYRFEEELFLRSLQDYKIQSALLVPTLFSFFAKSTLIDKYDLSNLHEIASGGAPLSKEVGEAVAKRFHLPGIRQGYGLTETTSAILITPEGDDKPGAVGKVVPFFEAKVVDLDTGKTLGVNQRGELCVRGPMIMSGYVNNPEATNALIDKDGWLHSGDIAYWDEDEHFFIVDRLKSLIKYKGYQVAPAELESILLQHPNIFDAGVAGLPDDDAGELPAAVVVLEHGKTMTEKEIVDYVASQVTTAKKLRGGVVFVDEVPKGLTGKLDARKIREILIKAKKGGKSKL
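Purified P. pyralis luciferase (10nM final) with 10uM D-luciferin and 10uM ATP (Km levels) in 50mM Tris acetate pH 7.5, 10mM Mg acetate, 0.01% Tween-20, 0.05% BSA; qHTS 6-point titration, ~60 µM downward; luminescence read.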
Starred values were filed as active, the others as inactive; ? = inconclusive; . = not tested or not shown; ! = not active in a repeat; [ ] = dose if it differs, or a comment. The list is not random: actives were taken first. Their share in the collection is about 7.3%. Calls come from the whole dose curve; as a rule, active = well fitted curve in the direction sought with a large enough effect; inconclusive = small, poorly fitted or top-dose-only effect, or another doubt; inactive = no such curve, though single readings can be large; an effect the other way counts as inactive or inconclusive. Potency is the fitted concentration of half-maximal effect.

SMILES	NPC1 prom act	Luc counter	Rab9 promoter act	ELG1 genotoxic	SMN2 splice enh	FLuc modulator
O=C(O/N=C1\CCCc2ccccc21)c1cccc(Cl)c1	-0.4%	-10.0%	-8.6%	-2.3%	-1.4%	3.01µM*
COc1cccc([C@@H]2Oc3ccc(Br)cc3C[C@H]2OC(=O)N[C@H](C)C2CCCCC2)c1	.	1.9%	.	.	2.5%	.
CN(C)c1cccc(C(=O)NCC2CCCO2)c1 (stereo unspecified)	15.9%	-1.3%	26.9%	?	28.2µM*	-3.7%
COc1ccc(C(=O)N(Cc2cc(OC)c(OC)c(OC)c2)C2CCS(=O)(=O)C2)cc1Cl (stereo unspecified)	.	.	.	.	5.1%	-0.5%
Cc1cccc2sc(NC(=O)C3CCCO3)nc12 (stereo unspecified)	?	-5.5%	?	?	20µM*	?
COc1ccc(-n2nc(C(=O)NCC(=O)N3CC(C)CC(C)C3)c3ccccc3c2=O)cc1OC (stereo unspecified)	-0.4%	.	-0.3%	-15.1%	.	?
Cc1cc(Nc2sc(C(=O)c3ccc(F)cc3)c(N)c2C(=O)Nc2ccc(F)cc2)ccc1Cl	.	.	.	.	.	-0.9%
CCCCNc1nc(C)nc2c1nc(-c1ccccc1)n2C1CCN(Cc2ccccc2)C1 (stereo unspecified)	.	0.9%	.	.	-10.8%	.
Cc1cc(C)cc(NC(=O)c2ncn(-c3ccccc3)n2)c1	.	.	.	.	11.2µM*	?
O=C(N/N=C/c1ccccc1F)NC1CCCCC1	?	1.8%	2.82µM*	?	?	23.9µM*
O=C(O)c1ccc(N/N=C2/CCSc3ccc(F)cc32)cc1	-6.9%	.	9.8%	?	.	?
O=C(/C=C/Nc1ccccc1F)c1cccs1	?	?	3.98µM*	?	2µM*	0.239µM*
COc1ccc(C(=O)n2c(N)nc3ccccc32)cc1OC	2.82µM*	.	2.51µM*	?	.	19µM*
Cc1cccc2nc(Cn3c(=O)n(-c4ccc(Cl)cc4)c(=O)c4c5c(sc43)CCC5)cc(=O)n12	.	.	.	.	4.4%	-4.1%
COc1ccccc1C(=O)Nc1ccc2c(c1)nc(CCNC(C)=O)n2C	?	-2.9%	?	?	?	15.1µM*
O=C(NCc1ccc(F)cc1)c1noc2c1CCCCC2	0.6%	2.3%	3.7%	-0.3%	-4.9%	-12.5%
CCCCCCN	.	.	.	.	-0.7%	.
Cc1ccc(S(=O)(=O)NC(=O)O[C@@H]2C(=O)c3cc(Br)ccc3O[C@H]2c2ccc3c(c2)OCO3)cc1	.	3.7%	.	.	.	.
CCOc1ccc2oc(=O)cc(CN3CCN(c4ccc(OC)cc4)CC3)c2c1	.	.	.	.	-0.4%	-0.4%
Clc1ccccc1CN1CCN(/N=C/C=C\c2ccco2)CC1	12.7%	-1.0%	?	13.4%	20.4%	16.9µM*
O=c1oc2cc(O)ccc2cc1-c1nnc(Nc2ccccc2F)s1	.	.	.	.	3.98µM*	2.39µM*
Cc1ccccc1N=Nc1c(C)[nH]n(-c2ccccc2)c1=O	2.1%	3.7%	0.3%	-0.7%	.	?
O=C(Cc1ccccc1)c1ccc(Cl)cc1	-1.8%	.	-0.2%	4.3%	.	?
COc1cccc(NC(=O)c2ncc(Cl)c(Cl)c2Cl)c1	13.5%	?	4.4%	-2.8%	25.9%	5.36µM*
CCC(=O)N1CCn2c1nc1ccccc12	-1.9%	-2.8%	3.1%	6.3%	23.4%	0.6%
SMILES	NPC1 prom act	Luc counter	Rab9 promoter act	ELG1 genotoxic	SMN2 splice enh	FLuc modulator
CN(C)c1ccc(C2Nc3ccccc3C(=O)N2CCCN2CCOCC2)cc1 (stereo unspecified)	7.2%	.	19.0%	12.1%	.	4.78µM*
O[C@@H](c1cc(C(F)(F)F)nc2c(Cl)cc(Cl)cc12)C1CCCCN1 (stereo partly specified)	.	-3.2%[7.66 µM]	.	.	-0.8%[9.22 µM]	.
CCOc1ccc(CNC(=O)C2CCN(c3nc4ccccc4nc3C(F)(F)F)CC2)cc1OC	.	.	.	.	.	-1.6%
O=Cc1ccc(CO)o1	.	.	.	.	4.2%	.
C[C@@H]1C=C[C@](Cc2ccccc2)(C(=O)NCC2CC2)N1C(=O)c1ccccc1	7.3%	-0.3%	20.2%	9.7%	?	?
N#Cc1cc2c(nc1SCc1ccncc1)CCC2	?	-2.4%	?	?	11.2µM*	?
COc1ccc2c(c1)C(=O)[C@H](OC(=O)N[C@H]1CCCc3ccccc31)[C@@H](c1ccc(OC)c(Br)c1)O2	.	-4.2%	.	.	5.0%	.
Cc1cc(C)nc(SCC(=O)c2cc3ccccc3oc2=O)n1	1.7%	-0.2%	-0.8%	-0.3%	-9.2%	-7.7%
Fc1cccc(/C=N/Nc2nncc3ccccc23)c1	0.316µM*	.	?	0.731µM*	.	0.601µM*
N#CC(=C1CCCC1)c1nc(-c2cc3ccccc3oc2=O)cs1	?	-3.0%	3.16µM*	?	?	2.13µM*
O=C(N/N=C/c1ccc(O)cc1)c1cc(-c2ccccc2)nc2ccccc12	0.4%	.	6.1%	-0.5%	.	5.36µM*
O=C(Nc1ccc(Cc2ccc(NC(=O)C3CC3)cc2)cc1)C1CC1	-5.2%	0.2%	-1.3%	8.5%	-24.7%	-0.2%
COc1ccc(-n2nc(C(=O)NCC(=O)N3CCCCCC3)c3ccccc3c2=O)cc1OC	11.9%	.	2.0%	-4.7%	.	6.75µM*
Cc1ccc(-n2cc(C(=O)Oc3ccc(F)cc3)c3ccccc3c2=O)cc1	.	.	.	.	.	-5.2%
COc1ccc(OCc2cc(C(=O)NCC3CCCCO3)no2)c(Cl)c1 (stereo unspecified)	?	.	3.98µM*	?	.	?
CN(C)CCCCN1CCc2c(n(C)c3ccccc23)C1=O	.	-3.1%[7.66 µM]	.	.	-2.5%[9.22 µM]	.
CCOc1ccccc1OCC(=O)Nc1cccc(S(=O)(=O)NC2=NCCCCC2)c1	1.5%	.	-4.1%	-3.9%	.	-0.6%
Nc1c2c(nc3ccc(Br)cc13)N(Cc1ccccc1)CC2	0.3%	1.6%	-0.4%	-1.9%	-16.3%	16.9µM*
CCN(c1ccccc1)S(=O)(=O)c1nnc(NC(=O)c2ccco2)s1	1.6%	.	-0.2%	-0.6%	.	0.213µM*!
O=C(Oc1ccccc1)c1ccc(NC(=O)c2ccco2)cc1	21.7%	-25.7%	29.6%	?	8.5%	2.69µM*
Cc1ccc(-c2[nH]n3c(=O)c4c(nc3c2C)CCCC4)cc1	?	-7.4%	?	?	21.4%	?
COc1ccc(C2c3cc(OC)c(OC)cc3CC(=O)N2c2cccc(C#N)c2)cc1 (stereo unspecified)	.	.	.	.	3.4%	1.7%
CCNC(=O)COC(=O)c1cc(C)nc2ccccc12	-7.4%	-0.9%	-5.2%	0.0%	3.4%	-0.5%
